In PubChem BioAssay (Tox21):
Records with an inconclusive call do not appear. The source made the active and inactive calls. Unless noted, the call rests on the fitted dose curve; in most records, active means well fitted curve in the direction sought with a large enough effect in the repeat runs; inconclusive means weak or mixed curves; inactive means no such curve, though single readings can be large; an effect the other way counts as inactive or inconclusive.

Key:
[1] = biological target: Aryl hydrocarbon receptor (Homo sapiens) (UniProt P35869); experiment: qHTS assay to identify small molecule that activate the aryl hydrocarbon receptor (AhR) signaling pathway (AID 743085);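 further: HG2L7.5c1 human HepG2 liver cells with stably integrated DRE-driven firefly reporter; series mostly up to about 70 µM; nearly all actives have a fitted effect of over 15% in size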
How it was run: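 24 h compound exposure, 37C, HepG2-derived HG2L7.5c1 cells with DRE-responsive luciferase. Readouts: fluorescence viability, then luminescence at room temperature after 30 min.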

[2] = qHTS assay to identify small molecule that activate the aryl hydrocarbon receptor (AhR) signaling pathway - cell viability counter screen (AID 743086);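 further: HepG2 liver cells carrying the AhR DRE luciferase reporter; series mostly up to about 70 µM; nearly all actives have a fitted effect of over 45% in size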
How it was run: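 HepG2-AhR-luc (HG2L7.5c1) cells, 4000/well, were preincubated 5 h at 37C, exposed to compound in qHTS format for 24 hr at 37C, then given CellTiter-Fluor for 30 min; viability was read as fluorescence in the reporter wells.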

[3] = biological target: Peroxisome proliferator-activated receptor gamma (Homo sapiens) (UniProt P37231); experiment: qHTS assay to identify small molecule agonists of the peroxisome proliferator-activated receptor gamma (PPARg) signaling pathway (AID 743094; active means well fitted activation curve with a large enough effect in the signal ratio in the repeat runs, not every such curve was filed as active; the % refers to the signal ratio)
How it was run: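 Reporter activation was scored by fluorescence of cleaved LiveBLAzer B/G substrate (1 h, room temperature) in PPARg-bla HEK293H cells previously treated 17 h at 37C with DMSO-dissolved compounds.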

[4] = biological target: Peroxisome proliferator-activated receptor gamma (Homo sapiens) (UniProt P37231); experiment: qHTS assay to identify small molecule antagonists of the peroxisome proliferator-activated receptor gamma (PPARg) signaling pathway (AID 743191; calls by dose curve; further: series mostly up to about 63 µM; nearly all actives have a fitted effect of over 30% in size)
How it was run: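 GeneBLAzer PPARg UAS-bla HEK293H cells carrying a UAS-driven beta-lactamase reporter were plated at 3000 cells/well, preincubated 5 h at 37C, then given compound for 17 h at 37C; LiveBLAzer B/G FRET substrate was read after 1 h at room temperature.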

[5] = qHTS assay to identify small molecule antagonists of the peroxisome proliferator-activated receptor gamma (PPARg) signaling pathway - cell viability counter screen (AID 743194); further: nearly all actives have a fitted effect of over 55% in size
How it was run: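 PPARg-UAS-bla HEK293H cells were plated, rested 5 h at 37 C, then treated with compounds plus rosiglitazone (50 nM final) for 17 h at 37 C; viability was then read by CellTiter-Glo luminescence after 30 min at room temperature.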

[6] = qHTS assay for small molecule agonists of the antioxidant response element (ARE) signaling pathway - cell viability counter screen (AID 743203; calls by dose curve; further: nearly all actives have a fitted effect of over 55% in size)
How it was run: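 Viability counter screen: stably transfected ARE-bla HepG2 line, 16 hrs compound exposure at 37C/5% CO2, ATP-based CellTiter-Glo luminescence measured in the reporter wells.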

[7] = qHTS assay for small molecule activators of the heat shock response signaling pathway - cell viability counter screen (AID 743209); further: nearly all actives have a fitted effect of over 50% in size
How it was run: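 Viability of HSE-bla HeLa cells is measured with CellTiter-Glo in the wells already used for the reporter read. Compound exposure lasts 5 h at 37 C, and luminescence is read after 30 min at room temperature.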

[8] = qHTS assay for small molecule activators of the heat shock response signaling pathway (AID 743210; active means well fitted activation curve with a large enough effect in the signal ratio in the repeat runs, with a control signal flat, not every such curve was filed as active; the % refers to the signal ratio;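 further: HeLa cells with beta-lactamase reporter driven by heat shock elements; series mostly up to about 63 µM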)
How it was run: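 Activation of heat shock element-controlled beta-lactamase expression is measured in HeLa cells by LiveBLAzer FRET fluorescence, with compound exposure lasting 5 h at 37 C and substrate loading 2.5 h at room temperature.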

[9] = qHTS assay to identify small molecule agonists of the peroxisome proliferator-activated receptor delta (PPARd) signaling pathway - cell viability counter screen (AID 743211); further: nearly all actives have a fitted effect of over 55% in size
How it was run: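 Luminescent ATP viability assay (CellTiter-Glo, 30 min RT) in UAS-bla HEK293H cells carrying the PPAR delta reporter construct, 3000 cells/well, after a 17 h compound treatment at 37 C.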

[10] = biological target: Peroxisome proliferator-activated receptor delta (Homo sapiens) (UniProt Q03181); experiment: qHTS assay to identify small molecule agonists of the peroxisome proliferator-activated receptor delta (PPARd) signaling pathway (AID 743212; calls by dose curve)
How it was run: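 Cells expressing a UAS-driven beta-lactamase reporter (PPARd-bla HEK293H) were given test compounds after a 5 h settle and kept at 37 C. Reporter activity was then measured as FRET fluorescence using LiveBLAzer B/G substrate.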

[11] = qHTS assay to identify small molecule antagonists of the peroxisome proliferator-activated receptor delta (PPARd) signaling pathway - cell viability counter screen (AID 743213); further: nearly all actives have a fitted effect of over 50% in size
How it was run: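 Same-well viability: cells pre-incubated 5 h, dosed with compound plus 300 nM L165041, kept 17 h at 37 C, FRET substrate 2 h RT, then CellTiter-Glo 30 min RT and luminescence.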

[12] = biological target: Peroxisome proliferator-activated receptor delta (Homo sapiens) (UniProt Q03181); experiment: qHTS assay to identify small molecule antagonists of the peroxisome proliferator-activated receptor delta (PPARd) signaling pathway (AID 743215; active means well fitted inhibition curve with a large enough effect in the signal ratio in the repeat runs, not every such curve was filed as active; the % refers to the signal ratio;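 further: cells stimulated with agonist L165041 at 300 nM final during compound exposure; series mostly up to about 62 µM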)
How it was run: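 Plated HEK293H PPARd-bla cells rested 5 h at 37 C and 5% CO2. Compound, then agonist L165041 at 300 nM final, was added; 17 h at 37 C followed. Substrate loading, 2 h room temperature, fluorescence measured.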

[13] = qHTS assay to identify small molecule agonists of the farnesoid-X-receptor (FXR) signaling pathway - cell viability counter screen (AID 743218); further: nearly all actives have a fitted effect of over 45% in size
How it was run: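 Viability of FXR-bla HEK 293T cells is measured by ATP-based CellTiter-Glo luminescence following 16 h compound treatment at 37 C and a prior 2 h room-temperature beta-lactamase substrate step.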

[14] = qHTS assay to identify small molecule antagonists of the farnesoid-X-receptor (FXR) signaling pathway - cell viability counter screen (AID 743221; active means well fitted cell-killing curve with a large enough effect in the repeat runs, not every such curve was filed as active; further: nearly all actives have a fitted effect of over 50% in size)
How it was run: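 In GeneBLAzer FXR-UAS-bla HEK 293T cells stimulated with 50 uM chenodeoxycholic acid (final), compounds acted for 16 h at 37 C. Viability was assessed afterwards by CellTiter-Glo luminescence.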

[15] = biological target: Vitamin D3 receptor (Homo sapiens) (UniProt P11473); experiment: qHTS assay to identify small molecule agonists of the vitamin D receptor (VDR) signaling pathway (AID 743222; calls by dose curve)
How it was run: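 Fluorescence from cleaved LiveBLAzer B/G FRET substrate served as readout. VDR-bla cells had been treated 16 h at 37C with test compounds in DMSO, following a 4 h settling period, and substrate was loaded for 2 h at RT.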

[16] = biological target: Vitamin D3 receptor (Homo sapiens) (UniProt P11473); experiment: qHTS assay to identify small molecule antagonists of the vitamin D receptor (VDR) signaling pathway (AID 743223; active means well fitted inhibition curve with a large enough effect in the signal ratio in the repeat runs, not every such curve was filed as active; the % refers to the signal ratio)
How it was run: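 Agonist 1alpha,25-dihydroxyvitamin D3 (3 nM in well) was added with each compound to VDR-bla cells preincubated 4 h. Cells stood 16 h at 37C, then FRET substrate 2 h at room temperature; fluorescence intensity recorded.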

[17] = qHTS assay to identify aromatase inhibitors - cell viability counter screen (AID 743084);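 further: cells stimulated with testosterone during compound exposure; nearly all actives have a fitted effect of over 55% in size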
[18] = qHTS assay for small molecule agonists of the antioxidant response element (ARE) signaling pathway (AID 743202; active means well fitted activation curve with a large enough effect in the signal ratio in the repeat runs, not every such curve was filed as active; the % refers to the signal ratio)
How it was run: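 Steps: seed ARE-bla HepG2 cells (2,000/well); incubate 5 h at 37 C; add compounds by pin tool; incubate 16 h at 37 C; add FRET substrate; read fluorescence after 2 h at RT.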

[19] = biological target: Bile acid receptor (Homo sapiens) (UniProt Q96RI1); experiment: qHTS assay to identify small molecule agonists of the farnesoid-X-receptor (FXR) signaling pathway (AID 743220; active means well fitted activation curve with a large enough effect in the signal ratio in the repeat runs, not every such curve was filed as active; the % refers to the signal ratio)
How it was run: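 FXR-UAS-bla HEK 293T cells carrying a UAS-driven beta-lactamase reporter were plated for 5 h at 37C/5% CO2, then exposed to DMSO-dissolved Tox21 10K compounds for 16 h at 37C. A LiveBLAzer B/G FRET substrate was loaded for 2 h at room temperature before fluorescence reading.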

[20] = biological target: Bile acid receptor (Homo sapiens) (UniProt Q96RI1); experiment: qHTS assay to identify small molecule antagonists of the farnesoid-X-receptor (FXR) signaling pathway (AID 743217; active means well fitted inhibition curve with a large enough effect in the signal ratio in the repeat runs, not every such curve was filed as active; the % refers to the signal ratio)
How it was run: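 Screen of the Tox21 10K library in quantitative HTS format using FXR-UAS-bla HEK 293T reporter cells. Agonist chenodeoxycholic acid, 50 uM final, added with compounds; 16 h incubation at 37 °C; beta-lactamase FRET fluorescence measured.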

Measured: Potency

Sequence of Aryl hydrocarbon receptor (Homo sapiens) (P35869 whole entry, looked up): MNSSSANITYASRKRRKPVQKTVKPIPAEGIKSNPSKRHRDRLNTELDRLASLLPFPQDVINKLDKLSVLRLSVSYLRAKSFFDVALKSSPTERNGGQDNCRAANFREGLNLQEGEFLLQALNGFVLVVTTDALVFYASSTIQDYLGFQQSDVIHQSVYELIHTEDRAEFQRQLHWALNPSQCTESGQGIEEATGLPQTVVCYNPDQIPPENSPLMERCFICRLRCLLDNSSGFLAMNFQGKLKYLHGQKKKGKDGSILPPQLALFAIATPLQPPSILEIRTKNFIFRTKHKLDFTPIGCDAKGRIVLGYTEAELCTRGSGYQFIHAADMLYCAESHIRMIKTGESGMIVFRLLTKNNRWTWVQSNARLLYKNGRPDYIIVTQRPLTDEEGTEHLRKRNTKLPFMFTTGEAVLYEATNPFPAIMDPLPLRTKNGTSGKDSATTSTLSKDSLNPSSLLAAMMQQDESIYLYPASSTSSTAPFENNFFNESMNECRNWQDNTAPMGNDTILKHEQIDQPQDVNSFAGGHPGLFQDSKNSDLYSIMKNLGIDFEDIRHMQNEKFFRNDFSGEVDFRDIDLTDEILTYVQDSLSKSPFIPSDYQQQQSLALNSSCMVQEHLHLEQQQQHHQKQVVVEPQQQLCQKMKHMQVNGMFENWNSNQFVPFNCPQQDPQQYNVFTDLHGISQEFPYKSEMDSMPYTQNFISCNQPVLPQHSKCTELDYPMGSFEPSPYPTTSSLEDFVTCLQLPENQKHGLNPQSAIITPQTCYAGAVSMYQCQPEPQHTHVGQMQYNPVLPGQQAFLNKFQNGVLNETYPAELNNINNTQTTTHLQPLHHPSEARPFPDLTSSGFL
Sequence of Bile acid receptor (Homo sapiens) (Q96RI1 whole entry, looked up): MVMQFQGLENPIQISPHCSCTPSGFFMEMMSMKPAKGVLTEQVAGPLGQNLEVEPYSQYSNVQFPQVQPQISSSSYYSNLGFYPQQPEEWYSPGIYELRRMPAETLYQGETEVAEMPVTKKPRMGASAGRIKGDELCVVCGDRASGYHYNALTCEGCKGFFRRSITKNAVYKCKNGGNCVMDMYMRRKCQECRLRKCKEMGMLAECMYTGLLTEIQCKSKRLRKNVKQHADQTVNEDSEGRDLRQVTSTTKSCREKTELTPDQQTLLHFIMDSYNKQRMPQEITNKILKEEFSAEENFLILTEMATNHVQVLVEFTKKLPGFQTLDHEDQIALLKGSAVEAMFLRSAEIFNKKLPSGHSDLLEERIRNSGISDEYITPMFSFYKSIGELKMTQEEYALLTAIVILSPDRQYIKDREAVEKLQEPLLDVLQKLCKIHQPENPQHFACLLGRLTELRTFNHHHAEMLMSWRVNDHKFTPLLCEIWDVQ
Sequence of Vitamin D3 receptor (Homo sapiens) (P11473 whole entry, looked up): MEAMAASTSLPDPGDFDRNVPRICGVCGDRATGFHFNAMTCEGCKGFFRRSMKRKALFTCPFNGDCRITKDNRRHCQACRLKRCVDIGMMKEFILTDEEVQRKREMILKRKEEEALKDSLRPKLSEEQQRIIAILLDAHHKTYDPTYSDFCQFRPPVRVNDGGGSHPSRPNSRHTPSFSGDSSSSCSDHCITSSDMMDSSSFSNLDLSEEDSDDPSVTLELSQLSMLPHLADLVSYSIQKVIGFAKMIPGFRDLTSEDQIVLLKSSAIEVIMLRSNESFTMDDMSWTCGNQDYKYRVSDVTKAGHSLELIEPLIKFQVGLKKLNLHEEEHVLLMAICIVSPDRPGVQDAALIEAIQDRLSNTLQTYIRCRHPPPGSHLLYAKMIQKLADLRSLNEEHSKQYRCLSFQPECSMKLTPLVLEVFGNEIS
Sequence of Peroxisome proliferator-activated receptor delta (Homo sapiens) (Q03181 whole entry, looked up): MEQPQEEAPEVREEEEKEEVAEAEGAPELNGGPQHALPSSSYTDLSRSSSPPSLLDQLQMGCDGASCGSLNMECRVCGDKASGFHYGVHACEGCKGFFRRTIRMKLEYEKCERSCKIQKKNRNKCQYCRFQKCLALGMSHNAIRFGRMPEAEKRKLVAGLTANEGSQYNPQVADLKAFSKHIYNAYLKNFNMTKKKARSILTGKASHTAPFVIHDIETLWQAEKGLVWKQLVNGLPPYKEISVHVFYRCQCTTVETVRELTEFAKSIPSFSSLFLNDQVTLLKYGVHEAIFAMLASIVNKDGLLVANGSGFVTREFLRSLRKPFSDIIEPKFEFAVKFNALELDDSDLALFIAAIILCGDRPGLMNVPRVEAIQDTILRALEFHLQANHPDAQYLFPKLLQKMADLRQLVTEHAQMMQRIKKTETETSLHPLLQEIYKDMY
Sequence of Peroxisome proliferator-activated receptor gamma (Homo sapiens) (P37231 whole entry, looked up): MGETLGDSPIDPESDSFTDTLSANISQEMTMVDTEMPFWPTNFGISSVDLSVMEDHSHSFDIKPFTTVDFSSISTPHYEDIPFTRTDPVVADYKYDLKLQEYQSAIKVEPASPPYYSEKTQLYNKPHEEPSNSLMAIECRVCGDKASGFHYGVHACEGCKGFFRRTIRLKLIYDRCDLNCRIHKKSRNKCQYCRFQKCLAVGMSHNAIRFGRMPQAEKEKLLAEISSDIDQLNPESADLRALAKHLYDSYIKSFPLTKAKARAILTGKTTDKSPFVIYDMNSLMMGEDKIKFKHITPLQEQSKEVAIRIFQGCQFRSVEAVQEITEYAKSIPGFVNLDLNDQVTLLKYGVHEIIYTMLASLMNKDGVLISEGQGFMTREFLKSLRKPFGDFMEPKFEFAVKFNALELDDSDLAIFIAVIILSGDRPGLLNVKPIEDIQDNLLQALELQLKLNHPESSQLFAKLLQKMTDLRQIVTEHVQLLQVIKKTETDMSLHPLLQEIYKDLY

CCCCCCCCS(=O)(=O)Cl
inactive: [1] | [2] | [3] | [4] | [5] | [6] | [7] | [8] | [9] | [10] | [11] | [12] | [13] | [14] | [15] | [16]

CN(C(=O)c1c(O)c2ccccc2n(C)c1=O)c1ccccc1
inactive: [17] | [2] | [3] | [5] | [18] | [6] | [7] | [8] | [9] | [10] | [11] | [12] | [13] | [14] | [15] | [16]

CC/C=C\CC/C=C/C(OCC)OCC
inactive: [2] | [5] | [6] | [7] | [9] | [10] | [11] | [12] | [13]

Cc1cnc(NS(=O)(=O)c2ccc(N)cc2)nc1
inactive: [18] | [6] | [7] | [8] | [9] | [10] | [12] | [13] | [14] | [15] | [16]

CCOC(=O)c1cccc(N)c1
inactive: [17] | [2] | [5] | [18] | [6] | [7] | [8] | [9] | [10] | [11] | [12] | [13] | [14] | [15] | [16]

NC(=O)c1cn(Cc2c(F)cccc2F)nn1
inactive: [2] | [5] | [18] | [6] | [7] | [8] | [9] | [10] | [11] | [12] | [13] | [19] | [14] | [15] | [16]

Cc1cccc(C)c1NC(=O)C(C)N (centres undefined)
inactive: [17] | [2] | [6] | [7] | [8] | [9] | [10] | [11] | [12] | [13] | [15] | [16]

CCOC(=O)CC(C)=O
inactive: [2] | [5] | [18] | [6] | [7] | [8] | [9] | [13] | [14] | [15]

NCCc1cnc[nH]1
inactive: [17] | [2] | [18] | [6] | [8] | [9] | [11] | [13] | [14]

COc1nc(N)nc2c1ncn2[C@@H]1O[C@H](CO)[C@@H](O)[C@@H]1O
inactive: [17] | [2] | [18] | [6] | [7] | [8] | [9] | [13] | [14] | [15] | [16]

CC(C)NCC(O)c1ccc(NS(C)(=O)=O)cc1 (centres undefined)
inactive: [2] | [5] | [18] | [6] | [7] | [8] | [9] | [10] | [11] | [12] | [13] | [14] | [15] | [16]

Cc1nc2c([nH]1)c(=O)n(C)c(=O)n2Cc1ccco1
inactive: [17] | [2] | [18] | [6] | [7] | [8] | [9] | [11] | [20] | [13] | [19] | [15] | [16]

Cc1cc(O)cc2c1O[C@](C)(CCC[C@H](C)CCC[C@H](C)CCCC(C)C)CC2
inactive: [17] | [2] | [3] | [18] | [6] | [7] | [8] | [20] | [13] | [19] | [14] | [15] | [16]

COc1ccc2c(c1)CCCC2=O
inactive: [4] | [5] | [6] | [7] | [8] | [9] | [11] | [13] | [19] | [15] | [16]

CC(=O)OCC(=O)[C@@]1(O)CC[C@H]2[C@@H]3CCC4=CC(=O)CC[C@]4(C)[C@H]3C(=O)C[C@@]21C
inactive: [17] | [2] | [5] | [6] | [9] | [10] | [13]

NS(=O)(=O)c1cc(C(=O)NN2C[C@H]3[C@H]4CCC(C4)[C@H]3C2)ccc1Cl
inactive: [5] | [18] | [6] | [7] | [8] | [9] | [11] | [13] | [14]

COc1ccc(CCN(C)CCCC(C#N)(c2cc(OC)c(OC)c(OC)c2)C(C)C)cc1OC (centres undefined)
inactive: [1] | [2] | [5] | [18] | [6] | [7] | [8] | [9] | [10] | [11] | [13] | [15]

CCN(CC)CCOCCOC(=O)C1(c2ccccc2)CCCC1
inactive: [1] | [3] | [5] | [18] | [6] | [7] | [8] | [9] | [13] | [19] | [14]
